# In all, about 69,000 compounds went through this assay and about 8,600 (12%) showed an effect of 50% or more. What follows is part of a selection rich in strong results, with near analogues and random picks from the rest.
# System: Plasmodium berghei
# Assay: Screen against P. berghei liver stage (PbLuc), transformed with Luciferase, at 10uM
# Type: functional, HepG2
# Settings: tested at 10 uM
row,Structure (SMILES),INHIBITION [%]
1,COc1ccccc1CN(Cc1cccc(C)c1)C(=O)[C@@H](N)CC(=O)O,11.8
2,Cc1nn(C(C)C)c2cn(CC(=O)NC3CCSCC3)nc12,-3.83
3,CN(C)C(=O)COCc1nn(C)c2c1CCN(Cc1ccco1)C2,13.3
4,O=C(Cc1ccon1)NC1CCCN(c2ccccc2F)C1=O (stereo not given),9.72
5,Cc1nccn1CCCn1cncc1-c1ccc2c(c1)CCCN2C,41.5
6,NC(=O)NC(=O)CNC1(c2ccc(Cl)cc2)CCC1,-24.2
7,Cc1csc(C2CCCCN2C(=O)c2cc(C)n(C)n2)n1 (stereo not given),17.5
8,Cc1cccc(CN2CCC3(CCC(CC(=O)N(C)C)CC3)CC2)n1,23.1
9,O=C(NCCNc1ccc(C(F)(F)F)cn1)c1ccoc1,22.8
10,Cc1nc2ccccn2c1CC(=O)N[C@@H]1CC[C@@H](N2CCCC2)[C@@H]1O,-6.92
11,O=C(O)c1cc2c(nc1NCC1CC1)CCN(C1CCOC1)CC2 (stereo not given),29.8
12,c1ccc(-c2cc(CN3C[C@H]4CC[C@@H](C3)N(CC3CC3)C4)on2)cc1,48.2
13,Cc1ncccc1CNC1CCCN(Cc2noc(C3CC3)n2)C1 (stereo not given),46.2
14,Cc1c(Cl)cc(C(=O)NCCc2ncnn2C)cc1Cl,42
15,COc1c(CNCCc2c[nH]c3cc(F)ccc23)c(C)nn1C,70.2
16,O=C(NC1CC(F)(F)C1)[C@]12COC[C@H]1CN(Cc1cccnc1)C2,29.4
17,CC(c1ccon1)N(C)S(=O)(=O)NCc1ccccc1 (stereo not given),50.9
18,CN1CC2(CCN(C(=O)Cc3ccccn3)CC2)OCC1=O,-28.2
19,CC(C)(C)n1nnnc1CN(CCc1ccccc1)Cc1ccccc1,65.7
20,Cc1c(CCC(=O)Nc2ccc(Br)cn2)cnn1C,15.2
21,Cc1cc(C)cc(N2CCN(Cc3cccc(CCN)c3)CC2=O)c1,2.18
22,CCC(CC)C(=O)NCc1cnn(CC)c1,20.1

row,Structure (SMILES),INHIBITION [%]
1,O=C1[C@@H]2CCN(Cc3ccoc3)C[C@@H]2OCCN1c1ccccc1,21.6
2,c1ccc(CN2CCC(CNc3ncnc4c3CCNCC4)CC2)cc1,28.7
3,CC(=O)N1[C@H](CN(C)C)C[C@@H]2CN(C(=O)c3ccno3)CC[C@@H]21,17.4
4,CCc1noc(CN2CCC(c3ccnn3CCO)CC2)n1,-19.4
5,O=C(c1cscn1)N1CCC2(CCCN(CCOc3ccccc3)C2)C1 (stereo not given),-31.9
6,CN(C)c1ccc(C(=O)N2CCN(CC(C)(C)O)CC2)nn1,21.6
7,Cc1nccnc1CCC1COCCN1C(=O)CCc1c(C)noc1C (stereo not given),9.05
8,O=S(=O)(c1cccc(F)c1)N1C[C@H]2CC[C@@H](C1)N(Cc1ccccc1)C2,63.6
9,Cc1noc(C)c1C(=O)N1CCCCC1c1cc(C)n2ccnc2n1 (stereo not given),30.4
10,Cc1nc(C)n(CC2CCCN2CCOc2ccc(F)cc2)n1 (stereo not given),-32
11,c1cc(-c2nc(CN3CCc4c(ncn4C4CC4)C3)cs2)cs1,22.6
12,CCN(C(=O)c1ccc2nnc(C3CCN(CCOC)C3)n2c1)C(C)C (stereo not given),34
13,O=C(NCc1cccnc1)C1=NOC2(CCN(C(=O)N3CCCC3)C2)C1 (stereo not given),-50.9
14,Cc1cc(C)nc(N(C)CCn2ccnc2C)n1,-45.7
15,COc1ccc(CN(C)CC2(O)CCNC2)cc1 (stereo not given),20.85
16,CCOc1nnc(CN(CC)CC(=O)Nc2c(F)cccc2F)s1,69.1
17,O=c1cc(Cn2ccnc2)nc2n1CCCN(Cc1cccs1)C2,53.4
18,CN(C)c1cc(CNC(=O)C2COc3ccccc3O2)ccn1 (stereo not given),2.45
19,CN1CCN(Cc2cnc3n2CCN(Cc2cccnc2)CC3)CC1,-1.36
20,O=C(C1CC=CC1)N1CC[C@@H]2O[C@H](COCC3CCOCC3)CC[C@@H]21,21.6
21,Cc1ncsc1CN1Cc2cn(C)nc2C(COCC2CC2)C1 (stereo not given),43.9
22,CC(=O)Nc1ccc(C(=O)N(C)Cc2cccc(F)c2)s1,39.7

row,Structure (SMILES),INHIBITION [%]
1,Cc1nc(C)n(C2CCCN(C(=O)c3cc(C4CC4)on3)C2)n1 (stereo not given),29.2
2,COc1ccccc1C(C)(C)NC(=O)c1cc(NC(C)=O)ccc1F,-52.3
3,Nc1nc2c(c3c1C(=O)NC3=O)CCCC2,70.7
4,CC(CNCc1ccncc1)Oc1ccccn1 (stereo not given),-52.1
5,COCCN1CCc2cc(C(=O)N(C)C)c(NC(C)C)nc2CC1,18.1
6,CCc1ccc(CN2CCN(c3ccc(C#N)cc3)C(=O)C2)nc1,62.4
7,Cc1ccc(-c2nc(CN3CCOC(Cn4cccn4)C3)no2)cc1 (stereo not given),-13.5
8,Cn1ncc2c1CCCN(C(=O)C1CCC1)C2,10.855
9,COc1c(C2CCCN2Cc2nc(-c3ccco3)no2)c(C)nn1C (stereo not given),-21.8
10,CSc1[nH]c(=O)c(C(=O)N2CCCC2c2cccs2)cc1C#N (stereo not given),53.3
11,COc1ncccc1NC(=O)N(Cc1ccc(C)o1)C1CC1,58.2
12,CCOc1ccc(C(=O)CCC(=O)N(C)Cc2cnccn2)cc1C,40.6
13,O=C(c1cc(Br)ccc1-n1cnnn1)N1CCCC1,28.6
14,Cc1nc(C)n(C2CCCN(C(=O)CCn3cncn3)C2)n1 (stereo not given),14.9
15,CCC(CO)N(Cc1cccc(-n2cccn2)c1)Cc1cccs1 (stereo not given),53.2
16,CCC(C)(CC(=O)OC)NCc1noc(C)n1 (stereo not given),-31.9
17,CC(=O)N1CCCN(C(C)c2ccc(Br)cc2)CC1 (stereo not given),-19.2
18,Cn1c(N)c2c(=O)n(C)c(-c3ccccc3)cc2c(C#N)c1=O,0.868
19,CCN1CCN(C(C)CNC(=O)Nc2nc3ccccc3s2)CC1 (stereo not given),59.4
20,c1cnc(N2CCO[C@H]3CN(Cc4cc[nH]n4)C[C@H]32)cn1,-15.3
21,N#Cc1ccc(CN2CCCC2Cn2cccn2)cc1 (stereo not given),9.14

# From ChEMBL document CHEMBL4513216, “Probing the Open Global Health Chemical Diversity Library for Multistage-Active Starting Points for Next-Generation Antimalarials” (ACS Infect Dis, 2020)
